Test results reported in ChEMBL document CHEMBL1157539, “Thousands of chemical starting points for antimalarial lead identification” (Nature, 2010).
Values joined by “and” are separate entries in the source; they are usually repeats but may differ in a detail not shown here. Equal values may be shown once.

Columns and labels:
Type in all cases: functional
[1] = test system: Plasmodium falciparum; assay: GSK_TCMDC: Inhibition of Plasmodium falciparum 3D7 in whole red blood cells, using parasite LDH activity as an index of growth. Test compounds present at 2uM
[2] = test system: Plasmodium falciparum; assay: GSK_TCMDC: Inhibition of Plasmodium falciparum Dd2 in whole red blood cells, using parasite LDH activity as an index of growth. Test compounds present at 2uM
[3] = test system: HepG2; assay: GSK_TCMDC: Percent inhibition of human HepG2 cell line. Test compounds present at 10uM.

Structure (SMILES)	Inhibition [1]	Inhibition [2]	Inhibition [3]
NC(=O)c1ccc2[nH]cc(C3CCN(CC4CCC(NC(=O)/C=C/c5ccc(Cl)c(Cl)c5)CC4)CC3)c2c1 (stereo not drawn)	100%	26% and 32%	0% and 11%
CC(C)(C)c1ccc(Cn2nc(C(=O)N3CCN(C(=O)C4CCCO4)CC3)c3ccccc32)cc1 (stereo not drawn)	90%	83%	0%
FC(F)(F)c1ccc(NC(=S)N2CCC(CN3CCC(c4c[nH]c5ccccc45)CC3)CC2)cc1	100%	45%	35%
Cc1ccc2c(C3=CCN(CCCCC4(C)C(=O)Nc5ccccc54)CC3)c(C)[nH]c2c1 (stereo not drawn)	95%	91%	9%
CC(=O)N(Cc1ccccc1-c1cccc(CNCCc2ccccc2)c1)C1CCN(Cc2ccccc2)CC1.O=C(O)C(F)(F)F	89%	30%	19%
CC[C@H]1CN2CC[C@@H]1C[C@H]2[C@H](O)c1cc(N2CCC(C(N)=O)CC2)nc2ccc(OC)cc12	99%	9%	17%
CC[C@H]1CN2CC[C@H]1C[C@@H]2[C@@H](O)c1ccnc2ccccc12	98%	20%	10%
Cc1c2ccncc2c(C)c2c1[nH]c1ccccc12 [ELLIPTECINE]	95%	97%	38%
CC[C@H]1CN2CC[C@H]1C[C@H]2[C@@H](O)c1cc(OCCCN(C)C)nc2ccc(OC)cc12	99%	8%	0%
CN(C)CCCOc1ccc(CN2CCC(c3c[nH]c4ccc(NCC5CCCCC5)cc34)CC2)cc1.O=C(O)C(F)(F)F	99%	99%	58%
N#Cc1ccc(N(CC(=O)NCCc2ccccc2)CC2CC2)c2ccccc12.O=C(O)C(F)(F)F	99%	48%	0%
CC(=O)N(Cc1cccc(-c2ccc(CNCCc3ccccc3)cc2)c1)C1CCN(Cc2ccccc2)CC1.O=C(O)C(F)(F)F	99%	50%	32%
O=C(/C=C/c1ccc(Cl)c(Cl)c1)N1CCC(CN2CCC(c3c(Br)[nH]c4ccccc34)CC2)CC1	100%	99%	41%
CC(=O)Nc1ccc(OCCN(CC(C)(C)C)c2ccc(C#N)c(C(F)(F)F)c2)c(Cl)c1	87%	93%	0%
COc1ccc(CCNCc2ccc3nc(N)cc(C)c3c2)cc1	100%	86%	23%
Cc1c(C)c2c(c(C)c1O)CC[C@@](C)(C(=O)N1CCC(CN3CCC(c4c[nH]c5ccccc45)CC3)CC1)O2	98%	90%	21%
COC(=O)c1ccc(CC(C)NCC(O)c2ccccc2Cl)cc1 (stereo not drawn)	94%	55%	1%
O=C(C=Cc1ccc(F)c(Br)c1)N1CCC(CN2CCC(c3c[nH]c4ccccc34)CC2)CC1	100%	9%	39%
O=C(/C=C/c1cccc2ccccc12)NC1CCC(CN2CCC(c3c[nH]c4ccccc34)CC2)CC1 (stereo not drawn)	100%	72% and 66%	45% and 53%
O=C(C=C1c2ccccc2-c2ccccc21)NC1CCC(CN2CCC(c3c[nH]c4ccccc34)CC2)CC1 (stereo not drawn)	99% and 100%	64% and 67%	21% and 54%
CC[C@H]1CN2CC[C@H]1C[C@H]2[C@H](O)c1cc(-c2cccc(Cl)c2)nc2ccc(OC)cc12.Cl	98%	99%	16%
CCOC(C(=O)OCCN(C(C)C)C(C)C)(c1ccccc1)c1ccccc1	97%	4%	4%
O=C(/C=C/c1ccc(Cl)cc1)NC1CCC(CN2CCC(c3c[nH]c4ccccc34)CC2)CC1 (stereo not drawn)	99% and 100%	90% and 67%	40% and 39%
CCN1CC=C(c2c[nH]c3ccccc23)CC1	84%	58%	27%
COC(=O)c1ccc(CC(C)NCC(O)c2ccc3ccc4ccccc4c3c2)cc1.O=C(O)/C=C/C(=O)O (stereo not drawn)	100%	97%	21%
CCCCNC(c1ccc(Cl)cc1)C(O)c1ccc(Cl)cc1.Cl (stereo not drawn)	99%	98%	13%
